# Screening results (PubChem)
# p53null 32C kill: qHTS Screen for Compounds that Selectively Target Cancer Cells with p53 Mutations: Cytotoxicity of p53 Null Cells at the Permissive Temperature | H1299-neo p53 null cells, ATP luminescence, 24 h, 32C | Potency, µM (titrated, usually from 46.1 µM), for the others: top-dose activity change, negative = cytotoxicity, actives largely listed as cytotoxic | hit rate 0.62% among 55,000;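 also: potency is read from the fitted curve at half-maximal effect; 0% = DMSO only and -100% = full killing by 100 µM tamoxifen; nearly all actives have a fitted effect of over 55% in size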
#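 We seeded p53-null H1299-neo cells, incubated them overnight at 37C, and added compounds across a range up to 46 uM. After 24 hours at 32C, ATP reagent was applied for 20 min at room temperature and luminescence recorded.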
# GPR32 ag: qHTS for Agonists of Human Resolvin D1 Receptor DRV1 | Probable G-protein coupled receptor 32 (Homo sapiens), O75388 | activation, % at 76.9 µM | hit rate 2.5% among 48,000 | CHO-K1 GPR32 beta-arrestin PathHunter luminescence, 90 min; zero percent set by DMSO-only wells;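 active = activation of at least 60% and not above a set upper limit, about 1 call in 100 departs from these limits; inconclusive = activation of 40% to 60%, or above that upper limit; inactive = activation under 40%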; also: 0% is about no effect
# Target sequence (O75388 whole entry, looked up): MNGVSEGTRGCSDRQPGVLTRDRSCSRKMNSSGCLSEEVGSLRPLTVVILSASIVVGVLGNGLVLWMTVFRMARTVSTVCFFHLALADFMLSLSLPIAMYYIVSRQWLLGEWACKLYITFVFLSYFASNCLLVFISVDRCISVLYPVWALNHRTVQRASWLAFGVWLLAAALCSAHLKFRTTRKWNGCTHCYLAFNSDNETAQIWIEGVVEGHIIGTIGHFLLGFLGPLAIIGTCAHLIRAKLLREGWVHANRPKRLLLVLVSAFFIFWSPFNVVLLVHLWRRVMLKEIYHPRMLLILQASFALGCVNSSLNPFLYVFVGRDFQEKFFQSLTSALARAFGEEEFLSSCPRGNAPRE
#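 Using DMSO wells as EC0, agonist-induced signal was taken as chemiluminescence from beta-Gal reconstituted upon beta-arrestin recruitment to GPR32 in CHO-K1 cells after 90 min compound treatment.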
# FH mod: Identification of activators of human fumarate hydratase by quantitative high-throughput screening; FH coupled MDH/diaphorase resazurin fluorescence, 15 min; Potency, µM (titrated, usually from 79.9 µM), for the others: at the top dose activity change, negative = inhibition, hits mostly inhibitors; hit rate 0.22% among 54,000; AID 1347055, 2019; also: potency is read from the fitted curve at half-maximal effect; % is scaled to controls: 0 for no effect and ±100 for the full control effect; the screen sought activators but most active calls are inhibition curves; nearly all actives have a fitted effect of over 45% in size
# p53null 39C kill: qHTS Screen for Compounds that Selectively Target Cancer Cells with p53 Mutations: Cytotoxicity of p53 Null Cells at the Nonpermissive Temperature; H1299 p53-null (neo) cells, 39C, ATPlite viability, 24 h; AID 904, 2007; Potency, µM (highest dose often 46.1 µM), for inactives: top-dose activity, negative = cell killing, hits mostly cytotoxic; hit rate 0.97% among 55,000;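 also: potency is read from the fitted curve at half-maximal effect; 0% = DMSO only and -100% = full killing by 100 µM tamoxifen; nearly all actives have a fitted effect of over 50% in size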
#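 Following overnight plating at 37C (600 cells/well), H1299-neo or H1299-p53A138V cells are dosed up to 46 uM. Incubation lasts 24 hr at 39C before ATP detection.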
# Starred values were filed as active, the others as inactive; ? = inconclusive; . = not tested or not shown; ! = not confirmed by another sample; [ ] = another dose, or the depositor's remark. The list is not random: actives were taken first. Their share in the collection is about 2.9%. Unless noted, calls follow the shape of the dose curve; as a rule, active = well fitted curve in the direction sought with a large enough effect; inconclusive = small, poorly fitted or top-dose-only effect, or another doubt; inactive = no such curve, though single readings can be large; an effect the other way counts as inactive or inconclusive.
SMILES,p53null 32C kill,GPR32 ag,FH mod,p53null 39C kill
CC(C)NCCCn1c(Sc2cc3c(cc2I)OCO3)nc2c(N)ncnc21,.,.,2.1%,.
CC(NCCCc1cccc(C(F)(F)F)c1)c1cccc2ccccc12 (stereo unspecified),.,.,1.1%[53.3 µM],.
Cc1cc(F)ccc1NC(=O)c1sc2nc(-c3cccs3)ccc2c1N,-5.5%,67.0*,-10.7%,-7.0%
Cn1nc(-c2ccc(C(F)(F)F)cc2)nc2c(=O)n(C)c(=O)nc1-2,.,.,3.98µM*,.
CCN(c1cc(C)cc(C)c1)S(=O)(=O)c1nnc(NC(=O)c2cccs2)s1,7.6%,33.7,-11.2%,-3.3%
C[C@H](NCc1ccc(OCc2ccccc2F)cc1)C(N)=O,.,.,4.3%,.
COc1cc2nc(SCC(=O)Nc3cccc(C)c3)n3nc(CCn4c(C)nc5ccccc54)nc3c2cc1OC,3.0%,-6.0,-14.6%,-15.1%
COc1ccc(CNC(=O)CN(c2ccc(C)cc2)S(=O)(=O)c2c(C)n[nH]c2C)cc1,7.2%,-2.4,-0.8%,3.4%
CC(=O)N1c2ccccc2CC1C(=O)N1CCN(c2cccc(C)c2C)CC1 (stereo unspecified),6.0%,116.2*,-8.3%,-9.6%
COc1ccc(Nc2nc3ccc(Cl)cc3nc2-n2nc(C)cc2C)cc1,?,-20.2,4.6%,11.8%
O=C(CSc1nc(Nc2ccccc2)c2ccccc2n1)c1ccc(Cl)cc1,-2.2%,108.1*,0.8%,-2.4%
O=C(Nc1ccccc1)c1ccc(Cl)c(S(=O)(=O)Nc2ccccc2)c1,12.4%,91.4*,-12.4%,-11.1%
COc1cc2ncnc(Nc3ccc(F)c(Cl)c3)c2cc1OCCCN1CCOCC1,.,77.3*,-1.5%,.
CC(C)c1c2cc(-c3ccnc(NC4CCC(NC5CCOCC5)CC4)n3)ccc2nn1C (stereo unspecified),.,.,-0.8%,.
O=c1[nH]ccc2cc(OC3CCNCC3)ccc12,.,.,0.4%,.
C=C1C2CCC3CC2(CC(O)C2(O)C1CC(OC1OC(CO)C(O)C(O)C1O)C2(C)C)CC3(C)O (stereo unspecified),.,.,-1.4%[53.3 µM],.
COc1ccc(S(=O)(=O)N(CC(=O)NC(C)c2ccccc2)c2ccc(C)cc2)cc1OC (stereo unspecified),11.6%,76.1*,?,22.9%
Cc1ccc(C(=O)Nc2ccccc2)cc1S(=O)(=O)Nc1ccccc1,0.4%,94.8*,-8.7%,-7.7%
N#Cc1ccc(-c2cccs2)nc1SCC(=O)Nc1cccc(C(F)(F)F)c1,-29.7%,82.3*,-7.3%,?
C=C1CC(=O)C2OC2(C)CC2OC(=O)C(=C)C2C(O)C1OC(=O)/C(C)=C\C (stereo unspecified),.,.,-3.5%[53.3 µM],.
CCOC(=O)C1=C(C)NC(C)=C(C(=O)OC)C1c1cccc(Cl)c1Cl (stereo unspecified),.,109.5*!,?,.
COc1ccc(N2CCN(S(=O)(=O)c3ccc(F)c(C(=O)Nc4ccccc4Cl)c3)CC2)cc1,?,90.7*,7.4%,21.8%
CN(C)C/C=C/C(=O)Nc1cccc(C(=O)Nc2ccc(Nc3nccc(-c4cccnc4)n3)cc2)c1,.,.,-5.9%,.
CCOc1ccc(CNC(=O)CCn2cccn2)cc1OC,-6.2%,2.2,3.7%,-6.7%
Oc1ccc(C2CNCc3sccc32)cc1O (stereo unspecified),.,5.6,8.91µM*,.
SMILES,p53null 32C kill,GPR32 ag,FH mod,p53null 39C kill
CCOc1cccc(-c2nc3ccccc3c(=O)o2)c1,12.6µM*,80.2*,-13.2%,?
O=C(Nc1cccc(-c2nc3ncccc3o2)c1)c1ccc(-c2cccc(Cl)c2Cl)o1,12.6µM*,47.7,.,10µM*
COc1cc(OC)cc(-c2cc3cnc(N)nc3nc2NC(=O)NC(C)(C)C)c1,.,.,-11.8%[53.3 µM],.
CCOc1ccccc1NC(=O)c1c(NC(=O)c2ccccc2)sc2c1CCCC2,5.9%,66.3*,-15.1%,18.0%
Cc1ccc(NC(=O)Nc2cn(C)c(=O)c3ccccc23)c(Cl)c1,-5.6%,-54.1,28.2µM*[activator],-2.1%
CC(=O)OC/C(=C/C(=O)O)CC[C@@H]1C(C)=CC(=O)[C@@H]2C(C)(C)CCC[C@@]12C,.,.,0.4%[53.3 µM],.
CCOc1ccccc1NC(=O)c1c(NC(=O)c2ccncc2)sc2c1CCC(C(C)(C)C)C2 (stereo unspecified),-9.5%,113.1*,-14.3%,-8.1%
CC1=C2C3OC(=O)C(C)C3(O)CCC2(C)CCC1O (stereo unspecified),.,.,-4.3%,.
Cc1ccccc1-c1nc(CS(=O)(=O)CC(=O)NCCc2ccccc2)c(C)o1,3.5%,-0.4,-7.6%,-5.6%
COC(=O)c1ccc(CNC(=O)c2nc(Cn3nc(C)c(Br)c3C)no2)cc1,25.4%,9.8,-13.3%,5.3%
CCc1ccc(NC(=O)Cn2nnc(C(=O)Nc3cc(C)ccc3OC)c2N)cc1,-10.3%,74.3*,7.2%,-20.4%
COc1cn(-c2ccc(-n3cccn3)cc2F)nc(-c2ccnn2-c2ccccc2)c1=O,.,.,-3.7%,.
O=C(/C=C/Nc1ccc(F)cc1F)c1cccs1,10µM*,.,.,.
C=CC1(C)CC=C2C(CCC3C(C)(C(=O)O)CCCC23C)C1 (stereo unspecified),.,.,-17.3%,.
CCOc1cc(N2CCC(O)CC2)ccc1Nc1ncc2c(n1)N(C1CCCC1)CCC(=O)N2C,.,.,-15.3%,.
CCOC(=O)C1CCN(c2cc3c(cc2NC(=O)c2ccc(Cl)cc2)n(C)c(=O)n3C)CC1,-2.7%,3.9,20µM*,10.4%
Cc1nc2c(c(C)nn2-c2ccccc2)c(C)c1CCC(=O)Nc1ccc(F)cc1,3.7%,15.1,-7.6%,-20.9%
CCN(CC)c1ccc(NS(=O)(=O)c2ccc(-c3coc(C)n3)cc2)c(C)c1,58.5%,68.4*,?,3.2%
CCOc1ccc(-c2cc(C(=O)N3CCN(c4ccc(C)cc4)C(C)C3)c3ccccc3n2)cc1 (stereo unspecified),12.6µM*,-22.7,-13.2%,?
CCOC(=O)C1CCN(c2cc3c(cc2NC(=O)c2ccccc2Cl)n(C)c(=O)n3C)CC1,-1.1%,-32.5,?,-8.9%
Cn1cc[nH]c1=S,.,65.4*,-2.3%[53.3 µM],.
COc1ccc(NC(=O)C2CCCN(S(=O)(=O)c3cccs3)C2)cc1 (stereo unspecified),-2.6%,7.8,-2.7%,-4.1%
N#C/C(=C\c1ccc(-c2ccc(Br)cc2)o1)C(=O)Nc1ccccc1O,3.5%,12.1,-0.6%,-11.4%
